The source of these data is ChEMBL document CHEMBL1157539, “Thousands of chemical starting points for antimalarial lead identification” (Nature, 2010).

Common to all, as to type: functional
The subject of assay [1] is Plasmodium falciparum. The experiment in a line: GSK_TCMDC: Inhibition of Plasmodium falciparum 3D7 in whole red blood cells, using parasite LDH activity as an index of growth. Test compounds present at 2uM.
For assay [2], the system named is Plasmodium falciparum. In words: GSK_TCMDC: Inhibition of Plasmodium falciparum Dd2 in whole red blood cells, using parasite LDH activity as an index of growth. Test compounds present at 2uM.
In a further assay the test system is HepG2. In words: GSK_TCMDC: Percent inhibition of human HepG2 cell line. Test compounds present at 10uM.

Values joined by “and” are separate entries in the source; they are usually repeats but may differ in a detail not shown here. Equal entries are not always repeated.

`CCCCCCNC(=O)C1Cc2c([nH]c3cc(Cl)ccc23)C2(CCN(Cc3ccccc3)CC2)N1` (stereo not given): the Inhibition (in general, how much of the control response was suppressed) with Plasmodium falciparum [1] is 90%; in the assay on Plasmodium falciparum [2] it was 56%; with HepG2, 21%.
The like results for `OC(Cn1ccnc1)(c1ccc(Cl)cc1Cl)C1CCCCC1` (stereo not given) were, in that order, 98%, 58% and 7%.
The like results for `Oc1cccc(-c2nc3cc(C4=NC5CCCCC5N4)ccc3[nH]2)c1` (stereo not given) were, in that order, 94%, 99% and 3%.
The like results for `CCOc1cc(Cc2cnc(N)nc2N)cc(OCC)c1OCCCCC(=O)OC` were, in that order, 95%, 0% and 0%.
In the case of `CCc1ccc(S(=O)(=O)Nc2ccc(CCN3CCC(N4CCCCC4)CC3)cc2)cc1`, the Inhibition with Plasmodium falciparum [1] is 100%; with Plasmodium falciparum [2], 13%; in the assay with HepG2, 35%.
With `O=C1c2ccccc2-n2c1nc1ccccc1c2=O` [TRYPTANTHRIN], the Inhibition in the assay on Plasmodium falciparum [1] came out at 93%; in the assay with Plasmodium falciparum [2], 80%; in the assay with HepG2, 9%.
For the compound `CC1CN(Cc2ccc(-c3cccc(-c4nc5cc(F)ccc5[nH]4)c3)cc2)CC(C)O1.O=C(O)C(F)(F)F` (stereo not given), the Inhibition with Plasmodium falciparum [1] came to 93%; in the assay with Plasmodium falciparum [2], 20%; in the assay with HepG2 it was 28%.
For the compound `Cc1noc(-c2ccccc2)c1NC(=O)N1CCN(CCCCCCNC(=O)/C=C/c2ccc(Cl)c(Cl)c2)CC1`, the Inhibition worked out at 95% in the assay on Plasmodium falciparum [1], 1% with Plasmodium falciparum [2] and 6% in the assay on HepG2.
The matching figures for `O=C(Nc1ccc(S(=O)(=O)N2CCCCC2)cc1)c1cc(-c2cc(Cl)ccc2O)n[nH]1`: 97%, 87% and 36%.
On to `O=C(N[C@H]1CCN(Cc2ccc(OCCN3CCCC3)c3ccccc23)C1)c1ccc(Cl)c(Cl)c1.O=C(O)C(F)(F)F`, for which the Inhibition is recorded as 100% with Plasmodium falciparum [1], 51% with Plasmodium falciparum [2] and 90% in the assay on HepG2.
The matching figures for `CC(=O)Nc1cc(C(=O)Nc2cccc(-c3cccc(-c4nc5cccc(C)c5[nH]4)c3)c2)ccc1C`: 100%, 62% and 25%.
The like results for `COCCn1c(Sc2ccc(C#N)c([N+](=O)[O-])c2)nnc1-c1ccc(N(C)C)cc1` were, in that order, 89%, 66% and 2%.
Take `CC(CNC(=O)C(c1cc2ccccc2o1)N1CCN(C(c2ccccc2)c2ccccc2)CC1)c1ccccc1` (stereo not given): the Inhibition was 99% in the assay on Plasmodium falciparum [1], 89% in the assay on Plasmodium falciparum [2] and 2% in the assay on HepG2.
Consider `CCC(=O)c1c(C)n(-c2ncnc3c2nc(C)n3-c2ccc(C)cc2C)c2ccccc12`, for which the Inhibition in the assay on Plasmodium falciparum [1] is 96%; in the assay on Plasmodium falciparum [2], 78%; with HepG2, 0%.
The like results for `CC(C)c1ncc(-c2ccncc2)c(C2CCC(CNC(=O)c3ccncc3)CC2)n1` (stereo not given) were, in that order, 85%, 49% and 0%.
As for `CCCCN(CCCC)CC(O)c1cc(-c2ccc(Cl)cc2)nc2c(Cl)cc(Cl)cc12.Cl` (stereo not given), the Inhibition in the assay on Plasmodium falciparum [1] is 97%; in the assay on Plasmodium falciparum [2], 97%; in the assay with HepG2 it was 0%.
As to `O=C(O)C(F)(F)F.c1cc(-c2ccc(CN3CCCC3)cc2)cc(-c2nc3ccccc3[nH]2)c1`, the Inhibition with Plasmodium falciparum [1] was 100%; in the assay with Plasmodium falciparum [2], 52%; in the assay with HepG2 it was 25%.
The like results for `O=C(NC1CC1)c1ccc(Cn2c(SCc3cccc([N+](=O)[O-])c3)nc3ccccc3c2=O)cc1` were, in that order, 91%, 65% and 12%.
The like results for `COc1ccc(C(c2ccc(N(C)C)cc2)c2ccc(N(C)C)cc2)cc1` were, in that order, 100%, 99% and 72%.
Regarding `CC(C)N1CCC(Oc2ccc(CN3CCN(C(c4ccccc4)c4ccc(Cl)cc4)CC3)cc2)CC1.Cl` (stereo not given), the Inhibition with Plasmodium falciparum [1] worked out at 97%; with Plasmodium falciparum [2], 46%; in the assay with HepG2, 44%.
The like results for `Cc1cccc2nc(-c3ccc(-c4ccc(NC(=O)Nc5ccc(Cl)cc5)cc4)s3)[nH]c12` were, in that order, 100%, 100% and 78%.
The matching figures for `Cc1ccnc(NC(c2cccc(OCc3ccccc3)c2)c2ccc3cccnc3c2O)c1` (stereo not given): 95%, 88% and 26%.
Consider `Fc1ccc2[nH]c(-c3ccc(-c4cccc(CN5CCN(CCN6CCOCC6)CC5)c4)cc3)nc2c1.O=C(O)C(F)(F)F`, for which the Inhibition in the assay with Plasmodium falciparum [1] is recorded as 100%; in the assay with Plasmodium falciparum [2], 100%; in the assay on HepG2, 35%.
With `CCN(CC)CCCCOc1ccc2c(c1)C(=O)c1cc(OCCCCN(CC)CC)ccc1-2.Cl`, the results for the Inhibition with Plasmodium falciparum [1], with Plasmodium falciparum [2] and with HepG2 were 100%, 44% and 24%, respectively.
The matching figures for `Cc1cc(-c2ccc(NC(=O)N3CCc4cc(Cl)c(N5CCN(C)CC5)cc43)cc2)ccc1C#N`: 100%, 83% and 100%.
On to `COc1cc(NC2CCCC(NCc3cn(S(=O)(=O)c4ccccc4)c4ccccc34)C2)nc2ccccc12` (stereo not given), for which the values for the Inhibition in the assay on Plasmodium falciparum [1], with Plasmodium falciparum [2] and with HepG2 were 100%, 61% and 4%, respectively.
The like results for `CCN(CC)CCCN1CCN(C(=O)c2cccc(-c3noc(C(F)(F)F)n3)c2)CC1` were, in that order, 91%, 74% and 0%.
`COc1cccc(NC(=O)Cn2c(C)c(C#N)c3ccccc32)c1`: the values for the Inhibition with Plasmodium falciparum [1], with Plasmodium falciparum [2] and in the assay with HepG2 were 100%, 100% and 16%, respectively.
With `CCOCCCn1c(=N)c(C(=O)NCc2ccc(OC)cc2)cc2c(=O)n3cccc(C)c3nc21`, the Inhibition in the assay on Plasmodium falciparum [1] amounted to 99%; with Plasmodium falciparum [2], 46%; with HepG2, 24%.
Regarding `COc1cc2nc(N3CCC(CNC(=O)c4ccc(-c5ccc(-c6noc(C)n6)cc5C)cc4)CC3)nc(N)c2cc1OC`, the Inhibition in the assay on Plasmodium falciparum [1] turned out to be 100%; with Plasmodium falciparum [2], 99%; in the assay on HepG2 it was 99%.
In the case of `Cn1cncc1-c1cc2c(Nc3ccc(OCc4ccccc4)cc3)ncnc2cn1`, the results for the Inhibition with Plasmodium falciparum [1], with Plasmodium falciparum [2] and in the assay on HepG2 were 99%, 75% and 0%, respectively.
As for `CCC(=O)NC(c1ccco1)c1cc(Cl)c2cccnc2c1O` (stereo not given), the Inhibition was found to be 89% in the assay on Plasmodium falciparum [1], 74% in the assay on Plasmodium falciparum [2] and 58% with HepG2.
Turning to `CCn1cnc2c(N3CCCS3(=O)=O)cc(C(=O)N[C@@H](Cc3ccccc3)[C@H](O)CNC(C)(C)c3cccc(C(F)(F)F)c3)cc21`, the Inhibition is reported as 99% in the assay on Plasmodium falciparum [1], 97% in the assay on Plasmodium falciparum [2] and 9% in the assay with HepG2.
The like results for `Cc1cc(CNCC2CCC(CNCCCc3ccccc3)CC2)ccc1O` (stereo not given) were, in that order, 100%, 0% and 25%.
The matching figures for `COc1ccc(Nc2ncc(Cl)c(Nc3cccnc3C(N)=O)n2)cc1N1CCN(C)CC1.Cl`: 95%, 97% and 77%.
The like results for `COC1CCC(C(=O)Nc2ccc(-c3cccc(-c4nc5cc(C(F)(F)F)ccc5[nH]4)c3)cc2)CC1` (stereo not given) were, in that order, 85%, 48% and 69%.
Consider `O=C(CCc1c[nH]cn1)Nc1ccc(-c2cccc(-c3nc4ccccc4[nH]3)c2)cc1`, for which the Inhibition in the assay with Plasmodium falciparum [1] amounted to 100%; in the assay on Plasmodium falciparum [2] it was 42%; with HepG2, 12%.
The matching figures for `CCC(C)(C)c1ccc(OCCCC(=O)Nc2ccc(Cl)c([N+](=O)[O-])c2)c(C(C)(C)CC)c1`: 92%, 88% and 0%.
Regarding `Cc1cc(NC(=O)NCCN2CCC(NC(=O)c3ccc(F)cc3)CC2)c2ccccc2n1`, the Inhibition in the assay on Plasmodium falciparum [1] was determined as 99%; in the assay on Plasmodium falciparum [2], 76%; with HepG2, 0%.
The matching figures for `CC(=O)Nc1ccc(CNC2Cc3ccc(-c4ccc(Cl)c(Cl)c4)cc3C2)cc1` (stereo not given): 89%, 7% and 49%.
With `O=C(c1ccc(Cl)cc1)N1CCCC(C(=O)N(Cc2nnc(-c3ccccc3Cl)o2)C2CC2)C1` (stereo not given), the Inhibition came to 95% in the assay with Plasmodium falciparum [1], 96% in the assay on Plasmodium falciparum [2] and 10% in the assay with HepG2.
For the compound `CCC(CC(NCCCCNC(=O)c1ccc(NC(=O)c2ccc(Cl)cc2)cc1)c1ccccc1)c1ccccc1OC` (stereo not given), the Inhibition is 100% and 89% in the assay on Plasmodium falciparum [1]; 56% and 76% with Plasmodium falciparum [2]; 23% and 10% in the assay with HepG2.
In the case of `CN1CCN(CC(=O)Nc2ccc(-c3ccc(-c4nc5cc(C(F)(F)F)ccc5[nH]4)cc3)cc2)CC1`, the results for the Inhibition in the assay on Plasmodium falciparum [1], in the assay with Plasmodium falciparum [2] and with HepG2 were 100%, 98% and 43%, respectively.
The like results for `O=C(/C=C/c1ccc(Cl)c(Cl)c1)N1CCN(C(=O)Nc2ccc(F)c(Cl)c2)CC1` were, in that order, 97%, 87% and 19%.
Take `Cn1cncc1C(=O)Nc1cccc(-c2ccc(-c3nc4ccccc4[nH]3)cc2)c1`: the Inhibition with Plasmodium falciparum [1] worked out at 99%; with Plasmodium falciparum [2] it was 11%; in the assay with HepG2 it was 0%.
The like results for `CCNc1cc(C)nc(Nc2ccc(NC(=O)c3cccs3)cc2)n1` were, in that order, 100%, 50% and 21%.
The like results for `Cc1cccc(S(=O)(=O)Nc2cccc(CCN3CCC(N4CCCCC4)CC3)c2)c1` were, in that order, 87%, 13% and 15%.
The like results for `C[C@H](Cc1ccc(C[C@@H](C)NCC(O)c2cc(Cl)c(N)c(Cl)c2)cc1)NCC(O)c1cc(Cl)c(N)c(Cl)c1` (stereo not given in full) were, in that order, 98%, 50% and 26%.
For the compound `O=C(/C=C/c1ccc(Cl)c(Cl)c1)NC1CCC(CN2CCC(Cc3cc4ccccc4[nH]3)CC2)CC1` (stereo not given), the Inhibition in the assay on Plasmodium falciparum [1] was 100%; with Plasmodium falciparum [2] it was 74%; in the assay with HepG2, 99%.
For the compound `O=C(Nc1ccccc1O)C1CCN(c2ncnc3cc(-c4ccc(F)cc4)sc23)CC1`, the Inhibition with Plasmodium falciparum [1] was 97%; with Plasmodium falciparum [2] it was 94%; in the assay on HepG2, 10%.
The like results for `FC(F)(F)c1ccc2[nH]c(-c3cccc(-c4ccc(CNCCN5CCNCC5)cc4)c3)nc2c1.O=C(O)C(F)(F)F` were, in that order, 96%, 0% and 17%.
Regarding `O=C(N[C@@H](Cc1ccccc1)[C@H](O)CNC1CCOCC1)c1cc(C2CCCC2)cc(N2CCCCS2(=O)=O)c1.O=CO`, the Inhibition in the assay with Plasmodium falciparum [1] worked out at 100%; in the assay on Plasmodium falciparum [2] it was 98%; in the assay on HepG2 it was 3%.
As to `CCN(CC)CCN(Cc1ccc(-c2ccc(C(F)(F)F)cc2)cc1)C(=O)Cn1c(CCc2ccc(F)c(C#N)c2)nc(=O)c2ccccc21.O=C(O)C(O)C(O)C(=O)O`, the figures for the Inhibition in the assay with Plasmodium falciparum [1], in the assay on Plasmodium falciparum [2] and with HepG2 were 98%, 55% and 18%, respectively.
As for `COC(=O)c1cccc(CNCc2ccc(-c3ccc(-c4nc5cccc(C)c5[nH]4)cc3)cc2)c1.O=C(O)C(F)(F)F`, the figures for the Inhibition in the assay on Plasmodium falciparum [1], in the assay with Plasmodium falciparum [2] and in the assay on HepG2 were 100%, 86% and 17%, respectively.
The like results for `Cc1cc(N[C@@H](Cc2ccccc2)C(=O)NCCc2ccccc2)nc(NCC2CCCCC2)n1.O=C(O)C(F)(F)F` were, in that order, 100%, 95% and 24%.
For the compound `Cc1ccc(-c2csc(C)n2)c(C)c1`, the Inhibition in the assay on Plasmodium falciparum [1] is on record as 98%; in the assay with Plasmodium falciparum [2], 0%; in the assay on HepG2, 12%.
The matching figures for `Cn1c(NC(=O)C2CCCN(C(=O)c3ccc(O)c(-c4ccc(Cl)c(Cl)c4)c3)C2)nc2ccccc21` (stereo not given): 98%, 99% and 0%.
On to `Cc1ccc(-c2nc(NC(=O)Nc3ccc(C(F)(F)F)cc3)sc2C)cc1Cl`, for which the Inhibition was found to be 99% in the assay on Plasmodium falciparum [1], 86% with Plasmodium falciparum [2] and 29% with HepG2.
The like results for `CCCc1ccc(NC(=O)c2cccc(CN3CCCN(Cc4cccc(O)c4)CC3)c2)cc1.O=C(O)C(F)(F)F` were, in that order, 97%, 40% and 15%.
The like results for `CCc1ccccc1NC(=O)CN1CCN(c2ncnc3scc(-c4ccc(F)cc4)c23)CC1` were, in that order, 83%, 62% and 6%.
